This test deals with Shiga toxin 2 (Escherichia coli O157:H7) (UniProt P09385+P09386). In words: E. coli 0.157:H7 Shiga Toxin SOP - stx2 screening assay. The format is functional. On the set-up: scale not given: direction of the effect not stated beside the values. As to conditions: 30 µM.
On to `Cn1ccc(C(=O)N2CCC(Cc3cccc4cccnc34)C2)n1` (stereo not given), for which the Percent Effect came out at 15.7%.
Next, `CC(=O)NCCc1ccc(C(=O)N2CCCC2c2cnn(C)c2)cc1` (stereo not given): 21.3%; `COc1ccccc1C1(C(=O)NCCN2CCOCC2)CCOCC1`: 21.5%.
As for `Cc1cccc(CNC(=O)CNc2cc(CO)ccc2Cl)c1`, the figure is 0.559%; as for `O=C(NCc1cnc2n1CCN(CC1CC1)CC2)C1CCC1`, 7.18%; as for `CCc1noc(C2CCCCN2C(=O)c2nnc3ccccc3n2)n1` (stereo not given), -8.75%.
Next, `O=C(Nc1cccc(CN2CCOC2=O)c1)N1CCOCC1`: -57.1%; `O=C(c1cnccn1)N1CCc2ncnc(-c3cccnc3)c2CC1`: -12.4%; `Cc1cc(CN2CCC(c3ccnn3CCO)CC2)no1`: -16.1%.
`Cc1ccc(NC2CCN(C(=O)c3ccsc3)CC2)nn1`: the Percent Effect was -2.79%.
As for `Cc1cc2c(=O)n3c(nc2s1)CCN(C(=O)c1ccncc1)CC3`, the figure is 3.16%.
As for `Cc1ccccc1-c1cncc(C2CCN(C)CC2)n1`, the figure is -4.06%.
Next, `NC(=O)Cc1ccc(NC(=O)C2CCOCC2)cc1`: 20.8%; `COc1cc(C(=O)N(C2CC2)C2CC(=O)NC2=O)ccc1C` (stereo not given): 3.11%; `CCc1nc(C2CCCN(C(=O)c3cn(C)nc3C)C2)no1` (stereo not given): -20.7%.
As for `O=C(Cc1ccc2c(c1)OCCO2)N1CCCC(n2cccn2)C1` (stereo not given), the Percent Effect was 10.8%.
As for `Cn1cnc(S(=O)(=O)NCCN2CCCCCC2=O)c1Cl`, the figure is 17.3%; as for `O=C(CC1CCCCC1)N1CCN(C(=O)NCc2ccccn2)CC1`, 20.8%.
Regarding `COC(=O)CC(c1ccc(OC)c(OC)c1)c1oc(C)cc(=O)c1O` (stereo not given), the Percent Effect is -7.17%.
For the compound `CN(Cc1ccco1)C(=O)C1CSCN1C(=O)c1cccnc1` (stereo not given), the Percent Effect is 13.1%.
As for `NC(=O)c1ccc(N2CCCCC2)c(NC(=O)c2cc(Br)ccc2F)c1`, the figure is -50.5%; as for `Cc1ccc(-c2nnc(SCC(=O)O)n2-c2ccc(C)cc2)cc1`, -4.96%; as for `COc1ccc(CN(Cc2cncn2C)CC2CCCO2)cc1OC` (stereo not given), 10.9%.
As for `CN(Cc1ccco1)C[C@H]1OC[C@@H]2CCN(Cc3cccs3)C[C@@H]21`, the figure is -17.4%.
For the compound `COc1ccc(NC(=O)C2CCOC2)c(N2CCN(C(C)=O)CC2)n1` (stereo not given), the Percent Effect was -6.14%.
For `CNC(=O)COc1ccc(CNCc2ccc(F)cc2F)cc1`, the Percent Effect is -35.4%.
Next, `O=C(O)c1cc2c(nc1O)CC(c1cccs1)CC2=O` (stereo not given): -19.6%; `CC(C)CN1C(=O)C2(CCN(Cc3nccs3)C2)c2ccccc21` (stereo not given): -65.4%; `COCCNC(=O)Nc1ccc(-n2cncn2)c(F)c1`: 12.3%.
As for `COCc1ccccc1C(=O)N1CCCC(n2nc(C)cc2C)C1` (stereo not given), the figure is -10.9%; as for `CCc1nnc2n1CCN(Cc1csc(-c3ccc(C)o3)n1)C2`, -33.1%.
As for `COc1ncccc1CN1CCn2c(Cn3cncn3)cnc2C1`, the figure is -13.9%; as for `CCc1nc(CN2CCCN(C(=O)c3cn[nH]c3CC)CC2)cs1`, -78.4%.
On to `COC(=O)C1CCN(C(=O)c2ccc(NS(C)(=O)=O)c(C)c2)CC1`, for which the Percent Effect was -1.7%.
As for `O=C(C1CCCc2[nH]ncc21)N1CCCCCC1` (stereo not given), the figure is 1.51%.
As for `Cc1ccc(-c2nnc(CN3CCc4cnc(C)nc4C3)o2)cc1`, the figure is -61%; as for `CC(C)(C)C(=O)N1C[C@H](c2ccsc2)[C@H]2CN(Cc3cccs3)CC[C@H]21`, -20.2%.
Take `CN(C)Cc1nnc(C2CCN(C(=O)CCc3cccs3)CC2)n1C`: the Percent Effect was -11.1%.
`CC(C)OCCC(=O)N(C)CCCc1cc(-c2ccccc2)no1`: the Percent Effect came out at 38.9%.
With `Cc1cn2c(n1)CCC(NC(=O)c1ccc(CS(C)(=O)=O)o1)C2` (stereo not given), the Percent Effect worked out at 10.6%.
